Records with an inconclusive call do not appear. Entries that show only a call come without a potency. The source made the active and inactive calls. The call rests on the fitted dose curve; in most records, active means well fitted inhibition curve with a large enough effect; inconclusive means small, poorly fitted or top-dose-only effect; inactive means flat fitted curve, though single readings scatter.
Assays:
Assay in all cases: qHTS profiling for inhibitors of Plasmodium falciparum proliferation (AID 504749); further: nearly all actives have a fitted effect of over 60% in size
Details in all cases: P. falciparum in erythrocytes, SYBR Green DNA, 72 h; series mostly up to 28.7 µM
CP191 = tested on: CP191
How it was run: (§1)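 Fluorescence of SYBR Green-bound parasite DNA, read at 485/535 nm, served as the growth measure. Infected erythrocytes were cultured with compound 72 h; artemisinin (0.29 uM) and DMSO wells defined the normalization range.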

CP192 = tested on: CP192
How it was run: as §1

CP194 = tested on: CP194
How it was run: as §1

CP201 = tested on: CP201
How it was run: as §1

CP203 = tested on: CP203
How it was run: as §1

CP211 = tested on: CP211
How it was run: as §1

CP215 = tested on: CP215
How it was run: as §1

CP217 = tested on: CP217
How it was run: as §1

CP237 = tested on: CP237
How it was run: as §1

CP238 = tested on: CP238
How it was run: as §1

CP247 = tested on: CP247
How it was run: as §1

CP250 = tested on: CP250
How it was run: as §1

CP252 = tested on: CP252
How it was run: as §1

CP256 = tested on: CP256
How it was run: as §1

CP262 = tested on: CP262
How it was run: as §1

CP265 = tested on: CP265
How it was run: as §1

CP266 = tested on: CP266
How it was run: as §1

CP268 = tested on: CP268
How it was run: as §1

CP269 = tested on: CP269
How it was run: as §1

CP260 = tested on: CP260
How it was run: as §1
Potency means the concentration at half of the fitted maximal effect.

Structure (SMILES) | Potency (CP191) | Potency (CP192) | Potency (CP194) | Potency (CP201) | Potency (CP203) | Potency (CP211) | Potency (CP215) | Potency (CP217) | Potency (CP237) | Potency (CP238) | Potency (CP247) | Potency (CP250) | Potency (CP252) | Potency (CP256) | Potency (CP262) | Potency (CP265) | Potency (CP266) | Potency (CP268) | Potency (CP269) | Potency (CP260)
C#C[C@]1(O)CC[C@H]2[C@@H]3CCC4=CC(=O)CC[C@@H]4[C@H]3CC[C@@]21CC | inactive | inactive | inactive | inactive | inactive | inactive | inactive | inactive | 6.31 µM (active) | inactive | inactive | inactive | inactive | inactive | inactive | inactive | inactive | inactive | inactive | 
NC(N)=NCc1cccc(I)c1 | inactive | inactive | inactive | inactive | inactive | inactive | inactive | inactive | inactive | inactive | inactive | inactive | inactive | inactive |  | inactive | inactive | inactive | inactive | 
N/C(=N\N=C\c1ccc(Cl)cc1)N/N=C/c1ccc(Cl)cc1 | 3.16 µM (active) | inactive | inactive | inactive | inactive | inactive | inactive | 8.91 µM (active) | 10 µM (active) |  |  |  |  | 10 µM (active) | inactive |  | inactive | inactive | inactive | 3.55 µM (active)
O=C(Nc1cccc(C2=NCCN2)c1)Nc1cccc(C2=NCCN2)c1 | 1.12 µM (active) | 15.1 µM (active) | 15.1 µM (active) | 13.5 µM (active) | 15.1 µM (active) | 13.5 µM (active) | 12 µM (active) | 3.55 µM (active) | 6.31 µM (active) | 6.31 µM (active) | 2.82 µM (active) | 3.55 µM (active) | 3.16 µM (active) | 0.708 µM (active) | 4.78 µM (active) |  |  | 15.1 µM (active) | 12 µM (active) | 2.51 µM (active)
Cc1nc(-c2ccc(Cl)cc2)oc1COC(C)(C)C(=O)O | inactive | inactive | inactive | inactive | inactive | inactive | inactive | inactive | inactive | inactive |  | inactive | inactive | inactive | inactive | inactive | inactive | inactive | inactive | inactive
Cc1ccc(S(=O)(=O)NC(=O)NC2CCCC2)cc1 | inactive | inactive | inactive | inactive | inactive | inactive | inactive | inactive | inactive | inactive | inactive | inactive | inactive | inactive | inactive | inactive |  | inactive | inactive | inactive
CCc1ccc(C(=O)C(C)CN2CCCCC2)cc1 (stereo not drawn) | inactive | inactive | inactive | inactive | inactive | inactive | inactive | inactive | inactive | inactive | inactive | inactive | inactive | inactive | inactive | inactive | inactive | inactive | inactive | 
COc1ccc(C(Cl)=C(c2ccc(OC)cc2)c2ccc(OC)cc2)cc1 | 12.6 µM (active) | inactive | inactive | inactive | inactive | inactive | inactive | 11.2 µM (active) |  | 10 µM (active) |  | 10 µM (active) |  |  | inactive | 10 µM (active) | inactive |  | inactive | 
CCCCCCCCOc1ccc(C(=O)c2ccccc2)c(O)c1 | inactive | inactive | inactive | inactive | inactive | inactive | inactive | inactive | inactive | inactive | inactive | inactive | inactive | inactive | inactive | inactive |  | inactive | inactive | inactive
CC1(COc2ccc(CC3SC(=O)NC3=O)cc2)CCCCC1 (stereo not drawn) | inactive | inactive | inactive | inactive | inactive | inactive | inactive | inactive | inactive | inactive |  | inactive | inactive | inactive | inactive | inactive | inactive | inactive | inactive | inactive
C/C=C/c1ccc(O)c(OC)c1 | inactive | inactive | inactive | inactive | inactive | inactive |  | inactive | inactive | inactive | inactive | inactive | inactive | inactive | inactive | inactive | inactive | inactive | inactive | inactive
COc1cc(C(=O)N2CCCCCCC2)cc(OC)c1OC | inactive | inactive | inactive | inactive | inactive | inactive | inactive | inactive | inactive | inactive | inactive |  | inactive | inactive | inactive | inactive | inactive | inactive | inactive | inactive
CC(=O)Nc1ccc(OC(=O)c2ccccc2OC(C)=O)cc1 | inactive | inactive | inactive | inactive | inactive | inactive | inactive | inactive | inactive | inactive | inactive | inactive | inactive | inactive | inactive | inactive |  | inactive | inactive | inactive
O=C(c1ccc(F)cc1)C1CCN(CCn2c(=S)[nH]c3ccccc3c2=O)CC1 | 11.2 µM (active) | 6.75 µM (active) | 7.57 µM (active) | 7.57 µM (active) | 6.01 µM (active) | 6.01 µM (active) | 5.36 µM (active) | 5.01 µM (active) | 5.01 µM (active) | 7.94 µM (active) | 4.47 µM (active) | 10 µM (active) | 6.31 µM (active) | 8.91 µM (active) |  | 7.94 µM (active) | 7.57 µM (active) | 6.01 µM (active) | 6.75 µM (active) | 3.16 µM (active)
O=C(Nc1ncc([N+](=O)[O-])s1)c1cccs1 | inactive | inactive | inactive | inactive | inactive | inactive | inactive | inactive | inactive | inactive | inactive | inactive | inactive | inactive | inactive | inactive |  | inactive | inactive | inactive
N#CCC(=O)NN | inactive | inactive | inactive | inactive | inactive | inactive |  | inactive | inactive | inactive | inactive | inactive | inactive | inactive | inactive | inactive | inactive | inactive | inactive | inactive
CC(C)(C)NC[C@H](O)COc1cccc2c1CCCC2=O | inactive | inactive | inactive | inactive | inactive | inactive |  | inactive | inactive | inactive | inactive | inactive | inactive | inactive | inactive | inactive | inactive | inactive | inactive | inactive
CCc1oc2ccccc2c1C(=O)c1cc(Br)c(O)c(Br)c1 | inactive | inactive | inactive | inactive | inactive | inactive |  | inactive | inactive | inactive | inactive | inactive | inactive | inactive | inactive | inactive | inactive | inactive | inactive | inactive
Cc1ccc(O)c([C@H](CCN(C(C)C)C(C)C)c2ccccc2)c1 | 7.08 µM (active) | 13.5 µM (active) | 5.36 µM (active) | 13.5 µM (active) | 3.79 µM (active) | 9.53 µM (active) | 6.75 µM (active) | 5.01 µM (active) | 5.01 µM (active) | 4.47 µM (active) | 6.31 µM (active) | 11.2 µM (active) | 6.31 µM (active) | 7.94 µM (active) |  | 7.08 µM (active) |  | 8.49 µM (active) | 7.57 µM (active) | 5.01 µM (active)
O=C(Oc1cccc2cccnc12)c1ccccc1 | inactive | inactive | inactive | inactive | inactive | inactive | inactive | inactive | inactive | inactive | inactive | inactive | inactive | inactive | inactive | inactive | inactive | inactive | inactive | 
Cc1cccc(C)c1NC(=O)CN1CCCCCC1 | inactive | inactive | inactive | inactive | inactive | inactive | inactive | inactive |  | inactive | inactive | inactive | inactive | inactive | inactive | inactive | inactive | inactive | inactive | inactive
COc1ccccc1N1CCN(CCCCNC(=O)c2ccc(-c3ccc(C(C)=O)cc3)cc2)CC1 | inactive | inactive | inactive | inactive | inactive | inactive | inactive | inactive |  | inactive | inactive | inactive | inactive | inactive | inactive | inactive | inactive | inactive | inactive | inactive
COc1ccc2c(c1)c1c3n2CCN(C)C3=NCC1 | inactive | inactive | inactive | inactive | inactive | inactive | inactive | inactive |  | inactive | inactive | inactive | inactive | inactive | inactive | inactive | inactive | inactive | inactive | inactive
COc1ccc(CCN(C)CCCN2CCc3cc(OC)c(OC)cc3CC2=O)cc1OC | inactive | inactive | inactive | inactive | inactive | inactive | inactive | inactive |  | inactive |  | inactive | inactive |  | inactive | inactive | inactive | inactive | inactive | 
COc1cc(C(=S)N2CCOCC2)ccc1O | inactive | inactive | inactive | inactive | inactive | inactive | inactive | inactive | inactive | inactive | inactive | inactive | inactive | inactive | inactive | inactive |  | inactive | inactive | inactive
NC(=S)N/N=C/c1cccnc1 | inactive | inactive | inactive | inactive | inactive | inactive | inactive | inactive | inactive | inactive |  | inactive | inactive | inactive | inactive | inactive | inactive | inactive | inactive | inactive
N=C(N)N1CCc2ccccc2C1 | inactive | inactive | inactive | inactive | inactive | inactive | inactive | inactive | inactive | inactive | inactive | inactive | inactive | inactive | inactive | inactive | inactive | inactive | inactive | 
